Assay results reported in PubChem BioAssay (NCATS).
Records with an inconclusive call do not appear. Values without a mark were called inactive. The call rests on the fitted dose curve; in most records, active means well fitted cell-killing curve with a large enough effect; inconclusive means small, poorly fitted or top-dose-only effect; inactive means flat fitted curve, though single readings scatter.

Experiment: MultiTox-Fluor Cytotoxicity Assay - LYMP1-001 - Live Cells (AID 947);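 further: 0% = DMSO only and full inhibition = tetraoctylammonium bromide control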
Conditions: LYMP1-001 lymphoblastoid cells, live-cell protease fluorescence viability; series mostly up to 92.2 µM; activity change, negative = cytotoxicity: at the top concentration
Source text: NIH Chemical Genomics Center [NCGC]
NIH Molecular Libraries Screening Centers Network [MLSCN]
National Institutes of Environmental Health Sciences [NIEHS]
National Toxicology Program [NTP]
We have developed a 1536-well cell-based assay for quantitative high throughput screening (qHTS) against a number of cell lines to determine in vitro cytotoxicity of small molecules. This particular assay uses a human lymphoblastoid cell line (LYMP1-001) purchased from Coriell Institute.
NCGC Assay Protocol Summary:
The MultiTox-Fluor Cytotoxicity Assay (Promega) is a homogeneous method to simultaneously measure the relative number of live and dead cells in culture by detecting changes in cell membrane integrity. There are two fluorogenic peptide substrates in the assay reagent. Viable cells are determined when the cell-permeant substrate (GF-AFC) enters the cell and is cleaved by protease from live cells resulting in liberated fluorophore. This live-cell protease activity restricted to viable cells is proportional to cell number. The dead cells are determined by using fluorogenic cell-impermeant peptide substrate (bis-AAF-R110) which cleaved by dead cell proteases leaking from damaged cell membrane.
Using the MultiTox-Fluor Cytotoxicity Assay, the relative number of live cells was measured in the lymphoblastoid cell line with complete culture medium following compound treatment for 16 hours. The assay was performed in opaque black Kalypsys 1536-well plates. In the screen, tetraoctylammonium bromide was used as positive control. Library compounds were measured for their ability to cause acute toxicity in the cell line, as reflected by a decrease in live cell protease activity, in a concentration-dependent manner. […] AC50 values were determined from concentration-response data modeled with the standard Hill equation.
qHTS protocol for MultiTox-Fluor Cytotoxicity assay
[Step] [Parameter] [Value] [Description]
1. Reagent; 5 uL; 2500 lymphoblastoid cells/well
2. Time; 5 hr; 37 C incubation
4. Controls; 23 nL; Tetraoctylammonium bromide 6.4pM to 92 uM
5. Time; 16 hr; 37 C incubation
6. Reagent; 5 uL; MuliTox-Fluor Assay reagent
7. Time; 60 min; Room Temperature
8. Detection; live-cell fluorescence (Ex/Em=405/510); EnVision plate reader
Keywords: cell viability, cytotoxicity, lymphoblastoid cell line, fluorescence, NTPHTS, NTPHTS_NCGC, NIEHS, EPA, DSSTox, MLSMR, MLSCN, NIH Roadmap, qHTS, NCGC

SMILES	activity change, negative = cytotoxicity
Clc1ccccn1	2.62%
CC(C)=C1CCC(C)CC1=O (stereo not given)	-3.81%
Cc1cc(C2(c3cc(C)c(O)cc3C)OS(=O)(=O)c3ccccc32)c(C)cc1O	-3.29%
CC(=O)c1nccs1	-2.06%
Nc1ccccc1[N+](=O)[O-]	-15.3%
Cc1ccc(Cl)cc1N	-3.03%
CCOCC(=O)O	8.12%
Nc1cccc2c(=O)[nH][nH]c(=O)c12	0.194%
c1ccc(Oc2ccccc2)cc1	-18.8%
CC(=O)CCc1ccccc1	4.31%
c1ccsc1	-7.89%
NC(=S)NNC(N)=S	-14.3%
O=[N+]([O-])c1ccc2nc[nH]c2c1	2.36%
CCN(C(=O)N(CC)c1ccccc1)c1ccccc1	0.651%
CC(=O)Nc1cccc(N)c1	2.64%
CCC(=O)/C=C/C1C(C)=CCCC1(C)C (stereo not given)	-18.9%
C=CCCC	1.59%
CCC1CO1 (stereo not given)	3.31%
CCNc1cc(O)ccc1C	0.304%
O=[N+]([O-])c1ccccc1CCO	-10.1%

SMILES	activity change, negative = cytotoxicity
BrC(Br)C(Br)Br	-34.5%
O=C(O)c1ccc(C(=O)O)cc1	-5.21%
NC(=O)c1ccccc1[N+](=O)[O-]	8.61%
CCOC(=O)C(C)C(C)=O (stereo not given)	10.6%
Cc1ccc(CO)cc1	5.68%
CC1(N)CCC(C(C)(C)N)CC1 (stereo not given)	2.82%
CCOCCO	-18.4%
Cc1ccc(C)o1	0.84%
Cc1ccccc1C=O	0.949%
CC(=O)Nc1ccc(C)cc1	-13.2%
c1ccc(Nc2ccccc2)cc1	-9.41%
Cc1cccc(C(=O)O)c1	4.62%
Nc1ccc(F)cc1F	2.79%
Cc1ccccc1C(N)=O	3.97%
CCCCOCCOCCOCCCC	4.54%
CCOCCOCC	-30%
CCCCCCC(=O)O	16.2%
Cc1ccc([N+](=O)[O-])c(N)c1	-15.1%
Cc1ccc2ccccc2c1[N+](=O)[O-]	0.175%
Nc1cc(Cl)c([N+](=O)[O-])cc1O	-6.85%
